{"source": "PubChem BioAssay AID651871", "about": "(Sanford-Burnham Center for Chemical Genomics, 2012)", "note": "Several values for one entry are separate records, joined by “and”; a condition that tells them apart may be missing. Identical values can stand only once."}
{"tested_on": "HL-1", "test": "cardiomyocyte survival under oxidative or metabolic stress – cell-based, panel, H9c2 and HL-1, ATP luminescence, set 2, SAR follow-up (AID 651871);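 note: cells exposed to stressor for 2 h before ATP readout; reference of the scale not given here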", "settings": "H9c2/HL-1 cardiomyocytes, 2-deoxyglucose stress, with 2-deoxyglucose, run 3, at 79 µM (top of the series)"}
{"smiles": "COc1ccc2nc(-c3cc(OC)c(OC)c(OC)c3)cc(C(=O)NCC(=O)Nc3ccc(C(C)=O)cc3)c2c1", "activity (protection/inhibition)": "38.8%"}
{"smiles": "CCOC(=O)c1cccc(NC(=O)CNC(=O)c2cc(-c3cc(OC)c(OC)c(OC)c3)nc3ccccc23)c1", "activity (protection/inhibition)": "95.7%"}
{"smiles": "COc1ccc2c(c1OC)C(=O)N1c3ccccc3C(=O)N(Cc3cccc(Cl)c3Cl)C21", "note": "(stereo not drawn)", "activity (protection/inhibition)": "35.1% and -7.14%"}
